{"source": "PubChem BioAssay AID1159580", "about": "(chemical genetic matrix, 2015)", "assay": "chemical genetic growth profiling, strain panel (AID 1159580);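 further: tested at 20 µM; growth read once vehicle control cultures reached saturation at 30 °C; 1 = growth at the plate median or of vehicle wells; lower values mean less growth of the strain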", "conditions": "growth OD", "note": "Out of some 5,500 compounds screened, about 2,000 (36%) were called active. Another 18% or so got no clear call; they are omitted. The list shows a part of the results. Values without a mark were called inactive. No stated cut-off is given here; in the data, active means normalized growth mostly below about 0.91 (no sharp cut-off); inconclusive means no clear call, values can overlap the other calls; inactive means mostly above about 0.92.", "data": [{"compound": "CCN(CC)CCOc1ccc(/C(=C(\\Cl)c2ccccc2)c2ccccc2)cc1", "values": [{"measurement": "normalized growth", "setting": "S. cerevisiae deletion strains, locus YKL009W, strain mrt4, hits give low values", "value": 0.917}, {"measurement": "normalized growth", "setting": "S. cerevisiae deletion strains, locus YKL068W, hits give low values", "value": 1.01}, {"measurement": "normalized growth", "setting": "S. cerevisiae deletion strains, locus YKL160W, strain elf1, hits give low values", "value": "0.195 (active)"}, {"measurement": "normalized growth", "setting": "S. cerevisiae deletion strains, locus YKL190W, strain CNB1, hits give low values", "value": "0.0469 (active)"}, {"measurement": "normalized growth", "setting": "S. cerevisiae deletion strains, locus YKR001C, strain vps1, hits give low values", "value": "0.0607 (active)"}, {"measurement": "normalized growth", "setting": "S. cerevisiae deletion strains, locus YKR026C, strain gcn3, hits give low values", "value": "0.209 (active)"}, {"measurement": "normalized growth", "setting": "S. cerevisiae deletion strains, locus YKR091W, strain srl3, hits give low values", "value": "0.171 (active)"}, {"measurement": "normalized growth", "setting": "S. cerevisiae deletion strains, locus YLL001W, strain dnm1, hits give low values", "value": "0.108 (active)"}, {"measurement": "normalized growth", "setting": "S. cerevisiae deletion strains, locus YLL026W, hits give low values", "value": "0.0855 (active)"}, {"measurement": "normalized growth", "setting": "S. cerevisiae deletion strains, locus YLL041C, strain sdh2, hits give low values", "value": "0.129 (active)"}, {"measurement": "normalized growth", "setting": "S. cerevisiae deletion strains, locus YLR027C, strain aat2, hits give low values", "value": "0.093 (active)"}, {"measurement": "normalized growth", "setting": "S. cerevisiae deletion strains, locus YLR039C, strain RIC1, hits give low values", "value": "0.099 (active)"}, {"measurement": "normalized growth", "setting": "S. cerevisiae deletion strains, locus YLR058C, strain SHM2, hits give low values", "value": "0.0491 (active)"}, {"measurement": "normalized growth", "setting": "S. cerevisiae deletion strains, locus YLR102C, strain apc9, hits give low values", "value": "0.0621 (active)"}, {"measurement": "normalized growth", "setting": "S. cerevisiae deletion strains, locus YLR113W, strain HOG1, hits give low values", "value": 0.925}, {"measurement": "normalized growth", "setting": "S. cerevisiae deletion strains, locus YLR221C, strain rsa3, hits give low values", "value": "0.104 (active)"}, {"measurement": "normalized growth", "setting": "S. cerevisiae deletion strains, locus YLR258W, strain gsy2, hits give low values", "value": "0.0916 (active)"}, {"measurement": "normalized growth", "setting": "S. cerevisiae deletion strains, locus YLR262C, strain YPT6 (second series), hits give low values", "value": 0.933}, {"measurement": "normalized growth", "setting": "S. cerevisiae deletion strains, locus YLR262C, strain YPT6, hits give low values", "value": "0.1 (active)"}, {"measurement": "normalized growth", "setting": "S. cerevisiae deletion strains, locus YLR268W, strain sec22, hits give low values", "value": "0.0697 (active)"}, {"measurement": "normalized growth", "setting": "S. cerevisiae deletion strains, locus YLR320W, strain mms22, hits give low values", "value": "0.182 (active)"}, {"measurement": "normalized growth", "setting": "S. cerevisiae deletion strains, locus YLR330W, strain CHS5, hits give low values", "value": "0.0524 (active)"}, {"measurement": "normalized growth", "setting": "S. cerevisiae deletion strains, locus YLR342W, strain FKS1 (second series), hits give low values", "value": "0.066 (active)"}, {"measurement": "normalized growth", "setting": "S. cerevisiae deletion strains, locus YLR342W, strain FKS1, hits give low values", "value": "0.156 (active)"}, {"measurement": "normalized growth", "setting": "S. cerevisiae deletion strains, locus YLR357W, strain rsc2, hits give low values", "value": "0.175 (active)"}, {"measurement": "normalized growth", "setting": "S. cerevisiae deletion strains, locus YLR370C, strain arc18, hits give low values", "value": "0.0727 (active)"}, {"measurement": "normalized growth", "setting": "S. cerevisiae deletion strains, locus YLR371W, strain rom2, hits give low values", "value": "0.0621 (active)"}, {"measurement": "normalized growth", "setting": "S. cerevisiae deletion strains, locus YLR384C, strain iki3, hits give low values", "value": "0.714 (active)"}, {"measurement": "normalized growth", "setting": "S. cerevisiae deletion strains, locus YLR418C, strain cdc73, hits give low values", "value": "0.0928 (active)"}, {"measurement": "normalized growth", "setting": "S. cerevisiae deletion strains, locus YML016C, strain PPZ1, hits give low values", "value": "0.0474 (active)"}, {"measurement": "normalized growth", "setting": "S. cerevisiae deletion strains, locus YML032C, strain rad52, hits give low values", "value": "0.0749 (active)"}, {"measurement": "normalized growth", "setting": "S. cerevisiae deletion strains, locus YML120C, strain ndi1, hits give low values", "value": "0.121 (active)"}, {"measurement": "normalized growth", "setting": "S. cerevisiae deletion strains, locus YML124C, strain tub3, hits give low values", "value": "0.0612 (active)"}, {"measurement": "normalized growth", "setting": "S. cerevisiae deletion strains, locus YMR058W, strain fet3, hits give low values", "value": "0.0872 (active)"}, {"measurement": "normalized growth", "setting": "S. cerevisiae deletion strains, locus YMR078C, strain ctf18, hits give low values", "value": "0.0745 (active)"}, {"measurement": "normalized growth", "setting": "S. cerevisiae deletion strains, locus YMR125W, strain sto1, hits give low values", "value": "0.17 (active)"}, {"measurement": "normalized growth", "setting": "S. cerevisiae deletion strains, locus YMR129W, hits give low values", "value": "0.129 (active)"}, {"measurement": "normalized growth", "setting": "S. cerevisiae deletion strains, locus YMR205C, strain PFK2, hits give low values", "value": "0.145 (active)"}, {"measurement": "normalized growth", "setting": "S. cerevisiae deletion strains, locus YMR223W, strain ubp8, hits give low values", "value": "0.0648 (active)"}, {"measurement": "normalized growth", "setting": "S. cerevisiae deletion strains, locus YMR231W, strain pep5, hits give low values", "value": "0.0748 (active)"}, {"measurement": "normalized growth", "setting": "S. cerevisiae deletion strains, locus YMR263W, strain SAP30, hits give low values", "value": "0.0606 (active)"}, {"measurement": "normalized growth", "setting": "S. cerevisiae deletion strains, locus YMR307W, strain GAS1, hits give low values", "value": "0.123 (active)"}, {"measurement": "normalized growth", "setting": "S. cerevisiae deletion strains, locus YNL067W, strain RPL9B, hits give low values", "value": "0.0497 (active)"}, {"measurement": "normalized growth", "setting": "S. cerevisiae deletion strains, locus YNL071W, strain lat1, hits give low values", "value": "0.14 (active)"}, {"measurement": "normalized growth", "setting": "S. cerevisiae deletion strains, locus YNL128W, strain TEP1, hits give low values", "value": "0.0656 (active)"}, {"measurement": "normalized growth", "setting": "S. cerevisiae deletion strains, locus YNL183C, strain NPR1, hits give low values", "value": 0.92}, {"measurement": "normalized growth", "setting": "S. cerevisiae deletion strains, locus YNL209W, strain ssb2, hits give low values", "value": "0.126 (active)"}, {"measurement": "normalized growth", "setting": "S. cerevisiae deletion strains, locus YNL233W, strain BNI4, hits give low values", "value": "0.057 (active)"}, {"measurement": "normalized growth", "setting": "S. cerevisiae deletion strains, locus YNL248C, strain rpa49, hits give low values", "value": "0.191 (active)"}, {"measurement": "normalized growth", "setting": "S. cerevisiae deletion strains, locus YNL250W, strain rad50, hits give low values", "value": 0.922}, {"measurement": "normalized growth", "setting": "S. cerevisiae deletion strains, locus YNL271C, strain bni1, hits give low values", "value": 0.962}, {"measurement": "normalized growth", "setting": "S. cerevisiae deletion strains, locus YNL298W, strain CLA4, hits give low values", "value": 0.914}, {"measurement": "normalized growth", "setting": "S. cerevisiae deletion strains, locus YNL307C, strain MCK1, hits give low values", "value": "0.0652 (active)"}, {"measurement": "normalized growth", "setting": "S. cerevisiae deletion strains, locus YNL322C, strain KRE1 (second series), hits give low values", "value": 1.02}, {"measurement": "normalized growth", "setting": "S. cerevisiae deletion strains, locus YNL322C, strain KRE1, hits give low values", "value": "0.0484 (active)"}, {"measurement": "normalized growth", "setting": "S. cerevisiae deletion strains, locus YNR049C, strain mso1, hits give low values", "value": "0.0907 (active)"}, {"measurement": "normalized growth", "setting": "S. cerevisiae deletion strains, locus YNR052C, strain pop2, hits give low values", "value": "0.0587 (active)"}, {"measurement": "normalized growth", "setting": "S. cerevisiae deletion strains, locus YOL006C, strain TOP1, hits give low values", "value": "0.117 (active)"}, {"measurement": "normalized growth", "setting": "S. cerevisiae deletion strains, locus YOL147C, strain pex11, hits give low values", "value": "0.0607 (active)"}, {"measurement": "normalized growth", "setting": "S. cerevisiae deletion strains, locus YOR001W, strain rrp6, hits give low values", "value": "0.337 (active)"}, {"measurement": "normalized growth", "setting": "S. cerevisiae deletion strains, locus YOR061W, strain CKA2, hits give low values", "value": "0.0462 (active)"}, {"measurement": "normalized growth", "setting": "S. cerevisiae deletion strains, locus YOR069W, strain VPS5, hits give low values", "value": "0.0488 (active)"}, {"measurement": "normalized growth", "setting": "S. cerevisiae deletion strains, locus YOR070C, strain gyp1, hits give low values", "value": "0.0639 (active)"}, {"measurement": "normalized growth", "setting": "S. cerevisiae deletion strains, locus YOR080W, strain dia2, hits give low values", "value": "0.289 (active)"}, {"measurement": "normalized growth", "setting": "S. cerevisiae deletion strains, locus YOR083W, strain WHI5, hits give low values", "value": "0.102 (active)"}, {"measurement": "normalized growth", "setting": "S. cerevisiae deletion strains, locus YOR106W, strain vam3, hits give low values", "value": "0.0804 (active)"}, {"measurement": "normalized growth", "setting": "S. cerevisiae deletion strains, locus YOR136W, strain idh2, hits give low values", "value": "0.0748 (active)"}, {"measurement": "normalized growth", "setting": "S. cerevisiae deletion strains, locus YOR144C, strain elg1, hits give low values", "value": "0.0617 (active)"}, {"measurement": "normalized growth", "setting": "S. cerevisiae deletion strains, locus YOR184W, strain ser1, hits give low values", "value": "0.0757 (active)"}, {"measurement": "normalized growth", "setting": "S. cerevisiae deletion strains, locus YOR231W, strain MKK1, hits give low values", "value": 0.946}, {"measurement": "normalized growth", "setting": "S. cerevisiae deletion strains, locus YOR265W, strain rbl2, hits give low values", "value": "0.0762 (active)"}, {"measurement": "normalized growth", "setting": "S. cerevisiae deletion strains, locus YOR270C, strain vph1, hits give low values", "value": "0.0899 (active)"}, {"measurement": "normalized growth", "setting": "S. cerevisiae deletion strains, locus YOR290C, strain snf2, hits give low values", "value": "0.112 (active)"}, {"measurement": "normalized growth", "setting": "S. cerevisiae deletion strains, locus YOR316C, strain cot1, hits give low values", "value": "0.0599 (active)"}, {"measurement": "normalized growth", "setting": "S. cerevisiae deletion strains, locus YPL051W, strain arl3, hits give low values", "value": "0.303 (active)"}, {"measurement": "normalized growth", "setting": "S. cerevisiae deletion strains, locus YPL055C, strain LGE1, hits give low values", "value": "0.0709 (active)"}, {"measurement": "normalized growth", "setting": "S. cerevisiae deletion strains, locus YPL078C, strain atp4, hits give low values", "value": "0.232 (active)"}, {"measurement": "normalized growth", "setting": "S. cerevisiae deletion strains, locus YPL106C, strain sse1, hits give low values", "value": "0.136 (active)"}, {"measurement": "normalized growth", "setting": "S. cerevisiae deletion strains, locus YPL240C, strain hsp82, hits give low values", "value": "0.0981 (active)"}, {"measurement": "normalized growth", "setting": "S. cerevisiae deletion strains, locus YPL241C, strain CIN2, hits give low values", "value": "0.0508 (active)"}, {"measurement": "normalized growth", "setting": "S. cerevisiae deletion strains, locus YPL256C, strain CLN2, hits give low values", "value": 0.939}, {"measurement": "normalized growth", "setting": "S. cerevisiae deletion strains, locus YPR119W, strain clb2, hits give low values", "value": "0.067 (active)"}, {"measurement": "normalized growth", "setting": "S. cerevisiae deletion strains, locus YPR141C, strain kar3, hits give low values", "value": 1.03}, {"measurement": "normalized growth", "setting": "S. cerevisiae deletion strains, locus YPR163C, strain tif3, hits give low values", "value": "0.0698 (active)"}, {"measurement": "normalized growth", "setting": "S. cerevisiae deletion strains, locus YPR167C, strain met16, hits give low values", "value": "0.0645 (active)"}, {"measurement": "normalized growth", "setting": "S. cerevisiae deletion strains, strain wtn01, hits give low values", "value": "0.0644 (active)"}, {"measurement": "normalized growth", "setting": "S. cerevisiae strains, strain wild type, hits give low values", "value": "0.0486 (active)"}]}]}
